# Where a name gives a salt, the structure may show the parent alone. ± gives the standard deviation.
# Tested on: Jurkat
# Experiment: cell count relative to DMSO control (fraction of control); higher = more cells (less growth inhibition)
# Conditions: 48 h
row,Compound,cell count
1,CC(NC(C)(C)C)C(=O)c1cccc(Cl)c1 (centres undefined) [Bupropion] (concentration: 25 µM),0.696 ± 0.15
2,CC1(C)C(C=C(Cl)Cl)C1C(=O)OCc1cccc(Oc2ccccc2)c1 (centres undefined) [Permethrin] (concentration: 25 µM),1.05 ± 0.08
3,CC[C@@H](C(N)=O)N1CCCC1=O [Levetiracetam] (concentration: 25 µM),0.603 ± 0.1
4,CC(C)C[C@H]1C(=O)N2CCC[C@H]2[C@]2(O)O[C@](NC(=O)[C@@H]3C=C4c5cccc6[nH]c(Br)c(c56)C[C@H]4N(C)C3)(C(C)C)C(=O)N12 [Bromocriptine Mesylate] (concentration: 25 µM),0.288 ± 0.21
5,Nc1ccncc1 [Dalfampridine (4-Aminopyridine)] (concentration: 25 µM),0.646 ± 0.16
6,CC1C=CC=CCCC=CC=CC=CC=CC(OC2OC(C)C(O)C(N)C2O)CC2OC(O)(CC(O)C(O)CCC(O)CC(O)CC(O)CC(=O)OC(C)C(C)C1O)CC(O)C2C(=O)O (centres undefined) [Nystatin] (concentration: 25 µM),0.729 ± 0.11
7,CCCC(C)(COC(N)=O)COC(N)=O [Meprobamate (Schedule Iv)] (concentration: 25 µM),0.941 ± 0.069
8,C[C@]12CC[C@@H]3c4ccc(OC(=O)N(CCCl)CCCl)cc4CC[C@H]3[C@@H]1CC[C@@H]2OP(=O)(O)O [Estramustine Phosphate·Na] (concentration: 25 µM),0.781 ± 0.051
9,Oc1ccc2c3c1O[C@H]1[C@@H](O)CC[C@@]4(O)[C@@H](C2)N(CC2CCC2)CC[C@]314 [Nalbuphine·HCl Dihydrate] (concentration: 25 µM),0.995 ± 0.17

# Source: the supplement of paper PMC4709259
